For the assay, the system named is Plasmodium falciparum. The experiment in a line: Plasmodium falciparum sporozoite viability assay. Type of assay: functional, organism-based. More on the design: scale not given: in the data most compounds retested in dose-response had high values.

Molecules are shown by their SMILES. Several values for one entry are separate records, joined by “and”; a condition that tells them apart may be missing. Equal values may be shown once. About 290 (0.85%) of roughly 34,000 compounds showed an effect of 50% or more. The sample as a whole holds a higher share of strong results than the screen did.

On to `O=C(O)C(F)(F)F.O=C(O)C(F)(F)F.c1cncc(N2CCOCC3(CN(Cc4cccs4)CCO3)C2)c1` (configuration not stated), for which the “Percent Effect” value was 7.302%.

In the case of `O=C(O)C(F)(F)F.O=C(O)C(F)(F)F.c1cnc(N2CC3(CCN(Cc4ccncc4)C3)C2)nc1`, the “Percent Effect” value is on record as -6.54%.

`CC(C)(C)n1cc(C2=CCN(CCc3ccccn3)CC2)cn1`: for the setting “10 mM as filed; unlikely as a test dose”, the “Percent Effect” value is 78.88% and 77.42%.

Take `CC(C)(C)n1cc(C2=CCN(CCNC(=O)c3ccccc3)CC2)cn1`: where the note is “10 mM as filed; unlikely as a test dose”, the “Percent Effect” value was -11.67% and -1.893%.

Consider `O=C(O)C(F)(F)F.O=C(O)C(F)(F)F.O=S(=O)(C1CC1)N1CCC2(CC1)CN(Cc1ccccn1)CCO2`, for which the “Percent Effect” value was found to be 0.5199%.

As for `O=C(c1ccsc1)N1CCN2C[C@H](OCc3ccccn3)C[C@H]2C1`, the “Percent Effect” value worked out at 1.117%.

As to `CCS(=O)(=O)N1CCN(CC2CC2)c2ncccc2C1`, the “Percent Effect” value was determined as 11.27%.

With `Cc1cc(O)nc(C2CCCNC2)n1.Cl` (configuration not stated), the “Percent Effect” value was found to be 1.062%.

Turning to `c1cnc(Nc2ccc(C3CCCCN3)cn2)cn1` (configuration not stated), the “Percent Effect” value (10 mM as filed; unlikely as a test dose) is -2.241% and -0.3197% and -12.37%.

As for `O=C(O)C(F)(F)F.O=C(O)C(F)(F)F.c1cncc(OC[C@@]23CCC[C@@H]2CN(C2CCOCC2)C3)c1`, the “Percent Effect” value was 9.846%.

As to `COCCN1CCOCC12CCN(C(=O)c1ccncc1)CC2.O=C(O)C(F)(F)F`, the “Percent Effect” value was found to be -4.875%.

As to `CNC(=O)[C@@H]1CN(Cc2ccccc2)C[C@H]1C(=O)c1ccc(F)cc1`, the “Percent Effect” value is listed as 12.45%.

For the compound `Cc1cccc(Nc2ccc(C3CCCCN3)cn2)n1` (configuration not stated), the “Percent Effect” value (10 mM as filed; unlikely as a test dose) was 97.8% and 85.07% and 40.73%.

On to `Cc1nc(O)cc(CN2CC=C(c3cnn(C(C)(C)C)c3)CC2)n1`, for which, for the setting “10 mM as filed; unlikely as a test dose”, the “Percent Effect” value is -34.41% and -32.55%.

In the case of `CC(C)(C)n1cc(C2=CCN(CCc3ccccc3)CC2)cn1`, the “Percent Effect” value (10 mM as filed; unlikely as a test dose) is 84.88% and 75.7% and 89.28%.

For `CCc1nc(CNC(C)Cn2cccn2)cs1` (configuration not stated), the “Percent Effect” value stood at 4.8%.

Take `Cc1cc(C)nc(C2CCCNC2)n1.Cl.Cl` (configuration not stated): the “Percent Effect” value is given as 16.42%.

On to `CC(C)(C)n1cc(C2=CCN(CCNC(N)=O)CC2)cn1`, for which the “Percent Effect” value (10 mM as filed; unlikely as a test dose) was -28.2% and -25.06%.

In the case of `CC(C)(C)n1cc(C2=CCN(CCN3CCCCCC3)CC2)cn1`, where the note is “10 mM as filed; unlikely as a test dose”, the “Percent Effect” value was -30.5% and -32%.

Regarding `Cl.FC(F)(F)c1nc(C2CCCNC2)no1` (configuration not stated), the “Percent Effect” value is given as 6.016%.

Consider `O=C(Cc1ccccn1)N1CCN2C[C@H](OCCN3CCCC3)C[C@H]2C1.O=C(O)C(F)(F)F.O=C(O)C(F)(F)F.O=C(O)C(F)(F)F`, for which the “Percent Effect” value was determined as -8.505%.

Regarding `O=C(O)C(F)(F)F.O=C(O)C(F)(F)F.c1cncc(COCC2CC[C@H]3[C@H]2OCCN3Cc2ccoc2)c1` (some centres not stated), the “Percent Effect” value is listed as 12.08%.

Values taken from ChEMBL document CHEMBL3988442, “University of Dundee, Small-Polar-MMV Screening Library” (2021).
